Results published in PubChem BioAssay (EPA / NIEHS).
Records with an inconclusive call do not appear. The source made the active and inactive calls. Rule for the calls: active = hit-call score of the fitted dose curve at least 0.9, where 1 is the maximum; inconclusive = response in the unintended direction; inactive = score below 0.9.

biological target: human Peroxisome Proliferator-activated Receptor alpha (PPARa), PPARA (gene 5465) (UniProt Q07869); assay: NVS_NR_hPPARa: NovaScreen (NVS) Nuclear Receptor Binding Assay for human Peroxisome Proliferator-activated Receptor alpha (PPARa) (AID 2283359);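 note: activity means loss of TR-FRET signal versus DMSO baseline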
Method: NVS_NR_hPPARa is a biochemical, single-readout assay that uses extracted gene-proteins in a cell-free assay. Measurements were taken 1 hour after chemical dosing in a 384-well plate.NVS_NR_hPPARa is one of one assay component(s) measured or calculated from the NVS_NR_hPPARa assay. It is designed to make measurements of fluorescent resonance energy transfer, a form of binding reporter, as detected with fluorescent resonance energy transfer signals by Time-Resolved Fluorescence Resonance Energy Transfer (TR-FRET) technology.Data from the assay component NVS_NR_hPPARa was analyzed into 1 assay endpoint. This assay endpoint, NVS_NR_hPPARa, was analyzed in the positive analysis fitting direction relative to DMSO as the negative control and baseline of activity. Using a type of binding reporter, loss-of-signal activity can be used to understand changes in the binding as they relate to the gene PPARA. Furthermore, this assay endpoint can be referred to as a primary readout, because the performed assay has only produced 1 assay endpoint. To generalize the intended target to other relatable targets, this assay endpoint is annotated to the nuclear receptor intended target family, where the subfamily is non-steroidal.
Binding assays used specific radioligands (tritiated, iodinated) with non-radioactive competitive displacement ligands in agonist or antagonist protocols (as indicated) and various reference compounds and inhibitors to titrate specific binding to receptors and transporters. Most enzyme assays (CYPs, kinases, phosphatases, proteases, HDACs) used recombinant protein and specific substrates (fluorescence mostly, some colorimetric and radioactive) and inhibitors, followed by a biochemical separation of substrate and product. All assays for the biochemical HTS were initially run in duplicate at a single concentration (10 uM for CYP450 assays and 25 uM for all others). […] Each assay was run with positive and negative controls, and concurrent controls on every plate. The follow-up (secondary) screen tested active chemical-pairs in concentration series, as well as a few additional assays not tested in the primary screen, some selected negative inactives, and several cases re-run in the concentration series for confirmatory purposes.

Chain of human Peroxisome Proliferator-activated Receptor alpha (PPARa), PPARA (gene 5465) (Q07869 whole entry, looked up): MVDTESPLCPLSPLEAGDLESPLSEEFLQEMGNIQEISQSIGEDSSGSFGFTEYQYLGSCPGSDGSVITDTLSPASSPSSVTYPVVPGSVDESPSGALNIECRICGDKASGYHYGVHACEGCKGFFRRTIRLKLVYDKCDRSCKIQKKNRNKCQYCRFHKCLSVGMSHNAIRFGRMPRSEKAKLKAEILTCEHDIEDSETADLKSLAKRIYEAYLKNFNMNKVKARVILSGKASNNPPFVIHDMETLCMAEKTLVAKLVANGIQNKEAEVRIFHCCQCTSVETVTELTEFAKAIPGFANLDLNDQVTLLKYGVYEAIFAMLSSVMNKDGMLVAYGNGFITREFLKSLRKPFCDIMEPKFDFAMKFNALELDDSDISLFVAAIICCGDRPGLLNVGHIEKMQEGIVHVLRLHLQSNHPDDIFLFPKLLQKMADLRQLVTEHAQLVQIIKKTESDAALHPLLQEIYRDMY

SMILES | outcome | AC50
O=C(N[C@@H](c1ccccc1)[C@@H]1CCCCN1)c1cccc(C(F)(F)F)c1Cl | inactive | –
Nc1nc(Cl)nc2c1ncn2[C@H]1C[C@H](O)[C@@H](CO)O1 | inactive | –
CC(C)c1cccc(C(C)C)c1NC(=O)NS(=O)(=O)c1cc(C(C)(C)O)co1 | inactive | –
NC(=Nc1ccccc1)Nc1ccccc1 | inactive | –
CC1=C(C)S(=O)(=O)CCS1(=O)=O | inactive | –
CC(C)COC(=O)CCCCC(=O)OCC(C)C | inactive | –
COc1ccc(OC(F)(F)F)cc1CN[C@H]1CCCN[C@H]1c1ccccc1 | inactive | –
CSc1ccc(Oc2ccc(S(N)(=O)=O)cc2CN(C)C)cc1C | inactive | –
CC(=O)O[C@]1(C(C)=O)CC[C@H]2[C@@H]3C=C(Cl)C4=CC(=O)[C@@H]5C[C@@H]5[C@]4(C)[C@H]3CC[C@@]21C | inactive | –
CC(C)(C)c1ccccc1 | inactive | –
Oc1ccc(O)cc1 | inactive | –
CCCCOC(=O)CCCCC(=O)OCCCC | inactive | –
CN(C)CCCN(C)CCCN(C)C | inactive | –
Oc1ccccc1O | inactive | –
O=C(Oc1ccccc1)c1cccc(C(=O)Oc2ccccc2)c1 | inactive | –
CC(C)NCC(O)c1ccc(O)c(O)c1 (stereo not given) | inactive | –
CCCCCCC(CCCCCCCCCCC(=O)OCC(COC(C)=O)OC(C)=O)OC(C)=O (stereo not given) | inactive | –
CCCCCCCCCCCCCCOS(=O)(=O)O | – | 3.99 µM (active)
CCC(C)N(C)C(=O)c1cc2ccccc2c(-c2ccccc2Cl)n1 (stereo not given) | inactive | –
COc1ccc(C(=O)Nc2nc3ccccc3c(NCc3ccccc3)c2C#N)cc1 | inactive | –
